{
  "source": "PubChem BioAssay (EPA / NIEHS)",
  "note": "Inconclusive results are not listed. Activity calls are given as the source filed them. Rule for the calls: active = hit-call score of the fitted dose curve at least 0.9, where 1 is the maximum; inconclusive = response in the unintended direction; inactive = score below 0.9.",
  "data": [
    {"target": "rat Opioid Receptor, Non-selective Sodium (Na+) Binding, Oprm1 (gene 25601) (UniProt P33535)", "sequence (P33535 whole entry, looked up)": "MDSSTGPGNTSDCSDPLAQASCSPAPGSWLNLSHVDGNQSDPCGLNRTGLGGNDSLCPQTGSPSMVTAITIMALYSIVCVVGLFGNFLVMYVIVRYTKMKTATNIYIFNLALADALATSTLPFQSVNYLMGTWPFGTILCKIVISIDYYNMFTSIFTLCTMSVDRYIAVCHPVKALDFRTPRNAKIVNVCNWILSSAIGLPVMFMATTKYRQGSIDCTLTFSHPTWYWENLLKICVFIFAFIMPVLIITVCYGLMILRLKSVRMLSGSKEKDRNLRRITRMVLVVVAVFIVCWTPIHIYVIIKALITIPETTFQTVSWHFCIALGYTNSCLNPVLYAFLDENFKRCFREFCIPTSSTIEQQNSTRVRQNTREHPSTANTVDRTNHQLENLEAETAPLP", "test": "NVS_GPCR_rOpiate_NonSelectiveNa: NovaScreen (NVS) G Protein-Coupled Receptor Assay for rat Opioid Receptor, Non-selective Sodium (Na+) Binding (AID 2283311)", "in_short": "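Filtration radioligand binding on rat forebrain membrane preparations, read 1.5 h after dosing. Single-concentration 25 µM primary screen in duplicate, followed by singleton concentration series to 50 µM max for actives; DMSO baseline.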", "values": [
      {"smiles": "CCCN(CC)CC1COC2(CCC(C(C)(C)C)CC2)O1", "note": "(stereo not given)", "AC50": "13.8 µM (active)"},
      {"smiles": "O=C1C2CC=CCC2C(=O)N1SC(Cl)(Cl)Cl", "note": "(stereo not given)", "outcome": "inactive"},
      {"smiles": "COCC(C)N(C(=O)CCl)c1c(C)csc1C", "note": "(stereo not given)", "AC50": "16 µM (active)"},
      {"smiles": "CCOP(=O)(OCC)Oc1nc(Cl)c(Cl)cc1Cl", "AC50": "25 µM (active)"}
    ]},
    {"target": "human Neonicotinoid receptor (NNR), CHRNA2 (gene 1135) (UniProt Q15822)", "sequence (Q15822 whole entry, looked up)": "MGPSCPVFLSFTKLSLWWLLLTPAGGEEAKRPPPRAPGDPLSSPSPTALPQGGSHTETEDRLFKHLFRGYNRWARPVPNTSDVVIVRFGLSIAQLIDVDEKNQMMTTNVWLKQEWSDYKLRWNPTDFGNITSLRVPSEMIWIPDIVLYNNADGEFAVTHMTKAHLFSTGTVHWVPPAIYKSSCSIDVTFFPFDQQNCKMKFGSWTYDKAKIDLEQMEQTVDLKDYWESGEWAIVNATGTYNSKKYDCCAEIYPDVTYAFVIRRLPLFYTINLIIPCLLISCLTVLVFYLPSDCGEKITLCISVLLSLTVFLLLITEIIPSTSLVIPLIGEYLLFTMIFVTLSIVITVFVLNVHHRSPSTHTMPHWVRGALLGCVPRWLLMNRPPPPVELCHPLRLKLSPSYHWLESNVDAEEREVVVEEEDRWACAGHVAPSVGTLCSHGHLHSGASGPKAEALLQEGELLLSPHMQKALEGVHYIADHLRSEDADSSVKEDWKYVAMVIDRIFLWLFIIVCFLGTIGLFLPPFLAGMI", "test": "NVS_LGIC_hNNR_NBungSens: NovaScreen (NVS) Ligand-Gated Ion Channel Assay for human Neonicotinoid receptor (NNR) (AID 2283313)", "in_short": "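Compounds first screened in duplicate at 25 uM, then actives re-tested in single-replicate dose series up to 50 uM. Binding measured as displacement of specific radioligand from neuroblastoma membrane receptors after 2 h, scintillation read on filters.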", "values": [
      {"smiles": "CN/C(=N\\[N+](=O)[O-])NCc1cnc(Cl)s1", "AC50": "10.1 µM (active)"},
      {"smiles": "CC1(C)C(C=C(Cl)Cl)C1C(=O)OC(C#N)c1cccc(Oc2ccccc2)c1", "note": "(stereo not given)", "AC50": "25 µM (active)"},
      {"smiles": "N#CN=C1SCCN1Cc1ccc(Cl)nc1", "AC50": "4.45 µM (active)"},
      {"smiles": "Cc1ccc(N=CN(C)C=Nc2ccc(C)cc2C)c(C)c1", "outcome": "inactive"}
    ]},
    {"target": "rat Somatostatin Receptor (SST), Sstr1 (gene 25033) (UniProt P28646)", "sequence (P28646 whole entry, looked up)": "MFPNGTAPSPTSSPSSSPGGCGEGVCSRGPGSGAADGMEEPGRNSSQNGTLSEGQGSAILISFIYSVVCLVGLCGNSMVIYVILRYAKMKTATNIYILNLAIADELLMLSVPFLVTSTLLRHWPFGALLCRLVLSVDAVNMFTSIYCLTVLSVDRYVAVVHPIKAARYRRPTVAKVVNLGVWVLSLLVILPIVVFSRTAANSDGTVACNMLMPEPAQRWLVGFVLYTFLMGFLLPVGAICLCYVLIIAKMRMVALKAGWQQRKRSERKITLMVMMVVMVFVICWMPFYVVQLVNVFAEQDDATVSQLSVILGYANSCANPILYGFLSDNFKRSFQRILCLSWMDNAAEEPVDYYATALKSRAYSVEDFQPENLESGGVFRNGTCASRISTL", "test": "NVS_GPCR_rSST: NovaScreen (NVS) G Protein-Coupled Receptor Assay for rat Somatostatin Receptor (SST) (AID 2283314)", "in_short": "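Single-concentration duplicate screen (25 uM), then concentration-response up to 50 uM for chemicals passing a threshold such as 30% inhibition. Membranes came from rat forebrain. Binding was measured 1 h post-dose by filter radiodetection and scintillation, relative to DMSO.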", "values": [
      {"smiles": "CCOC(=O)C(C)OC(=O)c1cc(Oc2ccc(C(F)(F)F)cc2Cl)ccc1[N+](=O)[O-]", "note": "(stereo not given)", "AC50": "41.1 µM (active)"},
      {"smiles": "O=C1C2CC=CCC2C(=O)N1SC(Cl)(Cl)Cl", "note": "(stereo not given)", "AC50": "5.93 µM (active)"},
      {"smiles": "CCOP(=O)(OCC)Oc1nc(Cl)c(Cl)cc1Cl", "AC50": "6.64 µM (active)"}
    ]},
    {"target": "rat Neonicotinoid receptor (NNR), Chrna7 (gene 25302) (UniProt Q05941)", "sequence (Q05941 whole entry, looked up)": "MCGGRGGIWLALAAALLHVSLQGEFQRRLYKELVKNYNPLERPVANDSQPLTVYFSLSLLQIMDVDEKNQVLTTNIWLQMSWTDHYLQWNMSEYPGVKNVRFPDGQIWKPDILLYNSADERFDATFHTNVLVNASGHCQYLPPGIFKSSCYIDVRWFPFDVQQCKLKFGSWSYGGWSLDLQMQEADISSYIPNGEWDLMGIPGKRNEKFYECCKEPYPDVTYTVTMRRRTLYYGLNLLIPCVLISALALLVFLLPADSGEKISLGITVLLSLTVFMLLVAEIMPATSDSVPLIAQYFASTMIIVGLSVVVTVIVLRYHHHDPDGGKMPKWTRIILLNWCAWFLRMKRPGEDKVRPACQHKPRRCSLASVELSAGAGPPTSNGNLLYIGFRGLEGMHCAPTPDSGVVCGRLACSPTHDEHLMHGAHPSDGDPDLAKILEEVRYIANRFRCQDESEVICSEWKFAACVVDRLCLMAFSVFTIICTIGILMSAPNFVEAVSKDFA", "test": "NVS_LGIC_rNNR_BungSens: NovaScreen (NVS) Ligand-Gated Ion Channel Assay for rat Neonicotinoid receptor (NNR) (AID 2283315)", "in_short": "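Rat cortical membrane preparation incubated 2.5 h with tritiated or iodinated radioligand and test chemical. Bound radioactivity was filtered and counted by scintillation, and displacement was analysed against DMSO.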", "values": [
      {"smiles": "CN/C(=N\\[N+](=O)[O-])NCc1cnc(Cl)s1", "AC50": "25 µM (active)"},
      {"smiles": "COC(=O)N(C(=O)N1CO[C@@]2(C(=O)OC)Cc3cc(Cl)ccc3C2=N1)c1ccc(OC(F)(F)F)cc1", "outcome": "inactive"},
      {"smiles": "N#CN=C1SCCN1Cc1ccc(Cl)nc1", "AC50": "5.39 µM (active)"}
    ]},
    {"target": "rat Opioid Receptor, Non-selective Binding, Oprm1 (gene 25601) (UniProt P33535)", "sequence (P33535 whole entry, looked up)": "as the sequence (P33535 whole entry, looked up) above", "test": "NVS_GPCR_rOpiate_NonSelective: NovaScreen (NVS) G Protein-Coupled Receptor Assay for rat Opioid Receptor, Non-selective Binding (AID 2283318)", "in_short": "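Filter-based radioligand displacement using rat forebrain membrane preparations, measured 1.5 h post-dosing. Single-concentration duplicate screen at 25 uM, follow-up in concentration series; activity taken as signal loss relative to DMSO.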", "values": [
      {"smiles": "CCOc1cc(C(C)(C)C)ccc1C1COC(c2c(F)cccc2F)=N1", "note": "(stereo not given)", "outcome": "inactive"},
      {"smiles": "CCCN(CC)CC1COC2(CCC(C(C)(C)C)CC2)O1", "note": "(stereo not given)", "outcome": "inactive"},
      {"smiles": "COCC(C)N(C(=O)CCl)c1c(C)csc1C", "note": "(stereo not given)", "outcome": "inactive"},
      {"smiles": "CCCC(=NOCC)C1=C(O)CC(CC(C)SCC)CC1=O", "note": "(stereo not given)", "outcome": "inactive"},
      {"smiles": "CCOP(=O)(OCC)Oc1nc(Cl)c(Cl)cc1Cl", "AC50": "11.1 µM (active)"},
      {"smiles": "CCN(CC)C(=O)C(C)Oc1cccc2ccccc12", "note": "(stereo not given)", "outcome": "inactive"}
    ]},
    {"test_system": "NCBI gene 24521", "test": "NVS_IC_rKATPCh: NovaScreen (NVS) Ion Channel Assay for rat Potassium Channel, ATP-Sensitive (KATPCh) (AID 2283319)", "in_short": "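Primary duplicate screen at 25 uM, then singleton concentration series to 50 uM maximum, in a rat cortex membrane radioligand displacement assay. Binding measured by filtration and scintillation 2 h post-dose; DMSO baseline.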", "values": [
      {"smiles": "CCOc1cc(C(C)(C)C)ccc1C1COC(c2c(F)cccc2F)=N1", "note": "(stereo not given)", "outcome": "inactive"},
      {"smiles": "COP(=O)(OC)O/C(C)=C/C(=O)N(C)C", "outcome": "inactive"},
      {"smiles": "COP(=S)(OC)SCn1nnc2ccccc2c1=O", "outcome": "inactive"},
      {"smiles": "CC(C)N1C(=O)c2ccccc2NS1(=O)=O", "outcome": "inactive"}
    ]},
    {"test_system": "not listed separately", "test": "NVS_IC_rCaDHPRCh_L: NovaScreen (NVS) Ion Channel Assay for rat Calcium Channel, Type L, Dihydropyridine Site (CaDHPRCh_L) (AID 2283320)", "in_short": "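Rat cortex membrane preparation; dihydropyridine-site radioligand displacement read 1 h post-dose by filtration and scintillation. Primary single-point screen 25 uM in duplicate, then concentration series to 50 uM maximum; DMSO as negative control.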", "values": [
      {"smiles": "CCOC(=O)C(C)OC(=O)c1cc(Oc2ccc(C(F)(F)F)cc2Cl)ccc1[N+](=O)[O-]", "note": "(stereo not given)", "AC50": "25 µM (active)"},
      {"smiles": "CC1(C)C(C=C(Cl)Cl)C1C(=O)OC(C#N)c1cccc(Oc2ccccc2)c1", "note": "(stereo not given)", "AC50": "9.51 µM (active)"},
      {"smiles": "COC(=O)c1c(C(F)F)nc(C(F)(F)F)c(C2=NCCS2)c1CC(C)C", "outcome": "inactive"},
      {"smiles": "CCCCC(C#N)(Cn1cncn1)c1ccc(Cl)cc1", "note": "(stereo not given)", "outcome": "inactive"},
      {"smiles": "CCCCOCN(C(=O)CCl)c1c(CC)cccc1CC", "AC50": "9.86 µM (active)"},
      {"smiles": "CO/N=C(/C1=NOCCO1)c1ccccc1Oc1ncnc(Oc2ccccc2Cl)c1F", "outcome": "inactive"}
    ]}
  ]
}
